# ClpP mod – qHTS Assay for Activators of ClpP; purified B. subtilis ClpP, FRET peptide cleavage, 20 min; AID 651965, 2013; Potency, µM (titrated, usually from 57.5 µM), without a hit: at the top dose activity change, negative = active; actives 1.9% (n = 340,000); active means well fitted falling curve with a large enough effect; inconclusive means small, poorly fitted or top-dose-only effect; inactive means no such curve, though single readings can be large or run the other way; further: potency means the concentration at half of the fitted maximal effect; the source files actives as falling curves though it sought activators and does not explain the sign; nearly all actives have a fitted effect of over 65% in size
#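 FRET quenching reversal measured ClpP activation: 10 microg/mL B. subtilis ClpP at pH 8 with the FRET-FV decapeptide, read at 430 nm after 320 nm excitation. The 20-min minus 0-min signal was scaled between DMSO/no-enzyme wells and ADEP (5.8 microM final).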
# MBNL1 CUG block – MBNL1-poly(CUG) RNA binding inhibition; Q9NR56; TR-FRET MBNL1-His/biotin-(CUG)12 binding, 665/545 ratio; Potency, µM (highest dose often 57.5 µM), inactives show top-dose activity change, negative = inhibition, most hits filed as inhibitors; actives 0.036% (n = 280,000); AID 2675; active means well fitted inhibition curve with a large enough effect in the signal ratio, with a control signal flat, not every such curve was filed as active; inconclusive means small, poorly fitted or top-dose-only effect, or effect the other way, or a change in a side signal; inactive means no such curve, though single readings can be large or run the other way; the % refers to the signal ratio; further: potency means the concentration at half of the fitted maximal effect; on the % scale 0 is the no-effect control and ±100 the full control effect
#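 MBNL1-His + Biotin-(CUG)12, cpd titration 92 nM–58 uM; Tb anti-His Ab 0.055 ng/ul, SA-XL665 5 nM (final); 60 min RT; ratiometric 665/545 nm, Ex 340 nm; normalized to buffer and full-complex controls.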
# Rango release inh – prevents RanGTP from dissociating the Rango-importin beta complex; actives 0.071% (n = 340,000); Biochemical FRET Rango-importin beta, RanGTP-induced dissociation; Potency, µM (top dose mostly 46.1 µM), for the others: at the top dose activity change, negative = inhibition; O95149+P62826; further: potency means the concentration at half of the fitted maximal effect; % of control where 0% means no effect; nearly all actives have a fitted effect of over 45% in size
#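 Compounds sat 5 min at room temperature with 0.1 uM Rango biosensor plus 0.25 uM importin beta, then FRET pre-read. RanGTP-RCC1 (0.6 uM Ran, 2mM GTP, 0.2 uM RCC1) added for 45 min, and the CFP/YFP post-read measured blocked complex dissociation.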
# Rango complex inh – inhibitors of Rango-importin beta complex formation; Rango CFP/YFP FRET sensor + importin beta, 45 min; actives 0.031% (n = 340,000); AID 540263; Potency, µM (doses to about 92.2 µM), inactives show at the top dose inhibition of complex formation;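 further: potency means the concentration at half of the fitted maximal effect; 0% = DMSO wells and 100% = buffer wells lacking importin beta; nearly all actives have a fitted effect of over 15% in size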
#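 FRET biosensor Rango (snurportin 1 IBB between N-terminal EYFP and C-terminal Cerulean), 50 nM in PBS/1 mM DTT/0.02% Tween-20/0.1% BSA, preincubated 5 min RT with compound; 0.125 microM importin beta added, 45 min RT, CFP/YFP FRET ratio read.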
# CBFb RUNX1 block – CBF-beta/RUNX1 interaction disruption; Q01196+Q13951; AlphaScreen CBFb-His/RUNX1-biotin binding, biochemical; Potency, µM (series often up to 59.8 µM), for the others: at the top dose activity, negative = inhibition, actives largely listed as inhibitors; 230,000 tested, under 10 active; AID 1477; active means well fitted curve in the direction sought with a large enough effect; inconclusive means small, poorly fitted or top-dose-only effect, or effect the other way, or another doubt; inactive means no such curve, though single readings can be large or run the other way; further: % of control where 0% means no effect
#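 Room-temperature protein-protein interaction test with 30 nM each of His-tagged CBF-beta and biotinylated RUNX1, 15 min with compound, then 90 min with nickel plus streptavidin beads. Signal read in AlphaScreen mode.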
# Numbers without * were called inactive; ? = inconclusive; . = not tested or not shown; [ ] = another dose, or the depositor's remark. Shown is part of a subset that was picked to be rich in hits. Unless noted, the call rests on the fitted dose curve.
SMILES,ClpP mod,MBNL1 CUG block,Rango release inh,Rango complex inh,CBFb RUNX1 block
O=C(CCNS(=O)(=O)c1ccc2c(c1)CCN2C(=O)C1CC1)N1CCN(c2ccc(F)cc2)CC1,-2.9%,.,.,.,.
CCOC(=O)Cn1c(=N)n(CCOc2ccc(F)cc2)c2ccccc21,3.98µM*,-4.8%,7.3%,2.1%,9.8%
CCOC(=O)c1ccc(NC(=O)Cn2cc(C(=O)c3ccc(Cl)cc3)c(=O)c3ccc(C)nc32)cc1,1.9%,.,.,.,.
O=C(c1ccccc1)n1ccc(-c2cnc(-c3ccccc3)s2)n1,46.4%,2.6%,-13.1%,-0.1%,10.6%
Cc1ccc(-c2nnc(Nc3ccc(O)cc3)c3ccccc23)cc1S(=O)(=O)N1CCN(C)CC1,1.7%,.,.,.,.
Nc1c2c(nc3ccn(-c4ccccc4)c(=O)c13)CCCCC2,28.2µM*,3.0%,-1.9%,0.5%,4.9%
COc1ccc(/C=C2\Oc3ccccc3C2=O)cc1,4.1%,.,4.6%,0.4%,.
c1ccc2c(c1)[nH]c1c(N3CCCC3)ncnc12,-26.4%,1.2%,26.0%,-1.2%,-9.7%
Cc1ccc(CN2CCN(CCCc3ccccc3)CC2CCO)cc1 (stereo unspecified),0.5%,-4.3%,9.6%,-0.1%,3.6%
Cc1cc(C)n2ncc(C(=O)NCc3ccccc3)c2n1,28.2µM*,-3.4%,-17.3%,-0.4%,0.0%
Fc1ccc(-c2noc3ncnc(Nc4ccc(F)cc4F)c23)cc1,-2.1%,.,.,.,.
COc1ccc2cc(C(c3nnnn3CC3CCCO3)N3CCOCC3)c(=O)[nH]c2c1 (stereo unspecified),25.1µM*,2.9%,-9.8%,-3.6%,5.4%
O=C(Cn1ccc2ccccc2c1=O)NCCC(=O)Nc1cccnc1,-22.6%,13.0%,1.1%,-3.0%,1.5%
Cc1cc(=O)oc2cc(OC(C)C(=O)N3CCOCC3)ccc12 (stereo unspecified),14.1µM*,-11.1%,-7.1%,3.5%,-0.2%
CCC(C)(C)n1nnnc1C(c1cc2cc3c(cc2[nH]c1=O)OCO3)N1CCCCC1 (stereo unspecified),14.1µM*,-1.5%,-11.4%,?,-1.9%
O=C(Nc1ccccc1)c1sc2cc(C(F)(F)F)cnc2c1-c1cccs1,31.6µM*,?,-29.6%,-7.3%,0.4%
COc1cc(C2Nc3ccccc3-c3nnc(SCc4ccc(C)cc4)nc3O2)cc(OC)c1O (stereo unspecified),-9.3%,.,.,.,.
O=C1C=C(NCC2CCCO2)C2(CCCCC2)O1 (stereo unspecified),0.4%,0.0%,-3.1%,-3.4%,2.7%
Cn1cnc(S(=O)(=O)NCc2ccccc2)c1,0.5%,-9.9%,-1.0%,-1.4%,18.2%
CCCCCc1nc2c(C#N)c(-c3ccc(Cl)cc3)ccn2n1,28.2µM*,10.9%,6.5%,2.5%,2.9%
CCc1nc2c(cnn2-c2ccc(Cl)cc2)c(=O)n1-c1ccc(OC)c(Cl)c1,1.7%,.,.,.,.
O=C(O)c1cc(O)c2c(c1)[C@H]([C@H]1c3cc(C(=O)O)cc(O)c3C(=O)c3c(O[C@@H]4O[C@H](CO)[C@@H](O)[C@H](O)[C@H]4O)cccc31)c1cccc(OC3O[C@H](CO)[C@@H](O)[C@H](O)[C@H]3O)c1C2=O (stereo partly specified),-10.9%,.,18.4µM*,?,.
Cn1cnc([N+](=O)[O-])c1Sc1nc(N)nc2c1ncn2Cc1ccccc1,31.6µM*,.,1.6%,0.3%,.
CN(C)c1ccc(CN(Cc2ccco2)C(=O)c2ccc(C(C)(C)C)cc2)cc1,-14.2%,.,.,.,.
COc1ccc(OC)c(Nc2nc3ccccc3n3c(C)nnc23)c1,-9.3%,.,.,.,.
SMILES,ClpP mod,MBNL1 CUG block,Rango release inh,Rango complex inh,CBFb RUNX1 block
Cc1ccc(S(=O)(=O)N2CCC(C(=O)NCCc3ccccn3)CC2)cc1,22.4µM*,0.3%,3.0%,-0.9%,-1.2%
COc1ccccc1C1CC(c2cccs2)=NN1C(=O)CCC(=O)O (stereo unspecified),.,?,-16.2%,-0.4%,.
O=C(CNC(=O)C1CCCCC1)OCc1cc(=O)oc2ccc3ccccc3c12,25.1µM*,7.1%,0.6%,-1.1%,20.3%
COc1ccc(NC(=O)CC2C(=O)N(c3cccc(OC)c3)C(=O)N2Cc2cccnc2)cc1 (stereo unspecified),-3.7%,.,.,.,.
COc1cccc(-c2nc(-c3ccc(-c4ccccc4)nc3OC)no2)c1,25.1µM*,.,.,.,.
CCOC(=O)c1c(-c2ccccc2)nc2c(C)cccn12,-6.3%,-5.2%,24.8%,5.8%,1.6%
CC1CC2(CCCCC2)Nc2ccc3ccccc3c21 (stereo unspecified),17.8µM*,?,?,?,-1.7%
COc1ccccc1CNC(=O)CN1C(=O)CCn2nc(-c3ccccc3)cc21,-0.6%,.,.,.,.
CCCn1c2c(c(O)c(C(=O)Nc3ccc(OC)cc3)c1=O)CCCC2,28.2µM*,4.4%,2.3%,0.9%,0.4%
Cc1cccc2[nH]c3c(N4CCC5(CC4)OCCO5)ncnc3c12,?,4.5%,5.0%,-1.3%,2.6%
CCOc1ccc(S(=O)(=O)Nc2ccccc2C(=O)NCC2CCCO2)cc1 (stereo unspecified),28.2µM*,6.5%,11.3%,-0.2%,-2.2%
COc1ccc(CCNC(=O)c2ccc3c(c2)N(Cc2cccc(Cl)c2)C(=O)c2ccccc2S3=O)cc1OC (stereo unspecified),-3.8%,.,.,.,.
C[n+]1ccc(C(c2c[nH]c3ccccc23)c2cc[n+](C)c3ccccc23)c2ccccc21,-15.7%,.,.,.,.
O=C(COC(=O)CNC(=O)C1CCCCC1)Nc1ccccc1,.,.,-25.3%,5.3%,.
COc1ccc(-c2cc(C(F)(F)F)nc(N3CCCCC3)n2)cc1OC,35.5µM*,7.7%,-7.3%,1.0%,6.7%
Cc1cc(C(=O)CN2CCCCC2)c(C)n1-c1ccc(F)cc1,25.1µM*,-16.0%,4.2%,0.9%,-5.6%
COc1cccc(OC)c1-c1cc(CCCc2cc(-c3c(OC)cccc3OC)nc3ccccc23)c2ccccc2n1,-11.7%,.,.,.,.
COc1ccc(N2CCN(C(=O)Cn3c(-c4cccs4)cc4ccccc43)CC2)cc1,31.6µM*,.,.,.,.
O=C(c1cc2c(s1)-c1ccccc1OC2)N1CCc2ccccc2C1,5.5%,84.6%,7.4%,-2.9%,0.9%[2.36 µM]
COc1ccc(-c2cc(C(=O)N3CCN(c4cccc(C)c4C)CC3)c3ccccc3n2)cc1OC,25.1µM*,.,24.5%,1.6%,.
N#C/C(C(=O)N1CCOCC1)=c1/s/c(=C\c2ccccn2)c(=O)n1-c1ccccc1,.,13.7%,-1.8%,-2.1%,-0.5%
COc1ccc(CCNC(=O)Cn2nc(C)c3c(C)n(-c4ccc(C)cc4)nc3c2=O)c(OC)c1,-8.4%,.,.,.,.
COc1cccc(/C=C/C(=O)OCC(=O)c2c(N)n(C)c(=O)n(C)c2=O)c1,25.1µM*,.,2.6%,2.0%,.
OC(CNCCC1C=Nc2ccccc21)Cn1c2ccc(Cl)cc2c2cc(Cl)ccc21 (stereo unspecified),28.2µM*,.,2.3%,-0.4%,3.9%
COc1cc(C(=O)NCC(c2cccs2)S(=O)(=O)c2cccs2)cc(OC)c1OC (stereo unspecified),-3.2%,.,.,.,.
Cc1c(C)n(Cc2ccccc2)c2ccc(C(=O)NCCc3ccccc3Cl)cc12,15.8µM*,.,.,.,.
CC(=O)NCC(=O)OCC(=O)c1ccc2ccccc2c1,28.2µM*,?,1.8%,-1.2%,6.4%

# Source: PubChem
